Screening data deposited in PubChem by National Center for Advancing Translational Sciences (NCATS).
Rows were chosen to be rich in hits. Some 8.6% of all compounds tested hit in one or more screens of this group.
Marburg entry: qHTS for Inhibitors of binding or entry into cells for Marburg Virus; Marburg virus pseudotype entry/binding inhibition, cell-based; Potency, µM (top dose mostly 49.2 µM), without a hit: top-dose activity change, negative = inhibition, usual class: inhibitors; 6.5% of 18,000 active; AID 720532, 2013
Lassa entry: qHTS for Inhibitors of binding or entry into cells for Lassa Virus | Lassa virus pseudotyped entry inhibition, cell-based qHTS | Potency, µM (highest dose often 49.2 µM), for inactives: at the highest dose activity change, negative = inhibition, hits mostly inhibitors | 4.1% of 18,000 active
* marks the source's active call; other numbers are inactive results; ! = not confirmed by another sample; [ ] = another dose, or the depositor's remark. Calls follow the shape of the full dose curve; tested in HEK293 cells. % is scaled to controls: 0 for no effect and ±100 for the full control effect; potency is read from the fitted curve at half-maximal effect.

For C=CCN1C(=O)[C@@]2(CC(C)=CC[C@@H](C)O2)c2ccccc21 the results were Marburg entry 39.7%[8.59 µM] and Lassa entry -3.7%[8.59 µM].
For C=C(C)C1CC23C(=O)[C@]4(C(=O)c5ccccc5)C[C@@]5(C)CCC(CC2C1(C)C)(C4=O)[C@@]35OC (some centres undefined) the results were Marburg entry 8.9%[8.59 µM] and Lassa entry -2.4%[8.59 µM].
Cc1cc2c(c(=O)n1-c1ccccc1)[C@H]1O[C@](c3ccsc3)(Cc3cc(C#N)ccc31)O2 was read as Marburg entry -12.1%[8.59 µM] and Lassa entry 3.9%[8.59 µM].
For COC(=O)[C@@H]1CC[C@H](C)[C@@H](c2ccc(C)cc2)N1C(=O)c1ccc(C=NO[C@@H](C)c2cn([C@H](CO)Cc3ccccc3)nn2)cc1 the results were Marburg entry 4.7%[8.59 µM].
Screening CCOC(=O)OC[C@H]1O[C@H](C#Cc2ccc(C)cc2C)C=C[C@H]1OC(=O)OCC returned Marburg entry 4.4%[8.59 µM] and Lassa entry -7.7%[8.59 µM].
`CCCCCCCCCCCCCCCC[N+](C)(C)CC` gave Marburg entry 10µM* and Lassa entry 15.8µM*.
Screening O=C(O)c1cc(O)c2c(c1)[O][Bi][O]2 returned Marburg entry 4.5% and Lassa entry 4.8%.
Screening Cc1cc(-c2ccccn2)cc(C)c1C=Cc1cncc(-c2nn[nH]n2)c1 returned Marburg entry -21.4% and Lassa entry 38.2%.
`COc1c2c(c(C(=O)/C=C/C(C)=C/c3ccccc3)c3c1OCO3)CCN(C)C2` gave Marburg entry 15.8µM* and Lassa entry -11.3%.
`C[C@]12CC[C@H]3[C@@H](CCC4=CC(=O)CC[C@@]43C)[C@@H]1CC[C@H]2O` gave Marburg entry 5.2% and Lassa entry -4.2%.
For COc1ccccc1-n1cc(C(=O)NCCN2Cc3ccccc3OC(c3ccsc3)C2)cn1 (centres undefined) the results were Marburg entry -3.4% and Lassa entry -11.9%.
Screening Cc1cc2oc(=O)cc(-c3ccccc3)c2c(C)c1-c1ccc(CO)cc1 returned Marburg entry -11.1% and Lassa entry 11.2µM*.
For COc1cccc2ccc(CN3CCC4(CC3)c3ccccc3[C@@H](NC(=O)c3ccccc3)[C@@H]4O)nc12 the results were Marburg entry inconclusive and Lassa entry -4.0%.
For Cc1ccc2[nH]nc(C(=O)N3CCOc4ccc(CN5CCc6sccc6C5)cc4C3)c2c1 the results were Marburg entry inconclusive and Lassa entry 18.1%.
COc1cc2nc(N3CCN(C(=O)C4COc5ccccc5O4)CC3)nc(N)c2cc1OC (centres undefined) was read as Marburg entry inconclusive and Lassa entry -3.0%[17.8 µM].
Screening N=C(N)SCCN=C(N)N returned Marburg entry 6.6% and Lassa entry -4.5%.
For COc1cc(CCN2C(=O)NC(c3ccccc3)C(C(C)=O)=C2C)cc(OC)c1OC (centres undefined) the results were Marburg entry 6.3%[8.59 µM] and Lassa entry 8.6%[8.59 µM].
`O[C@H]1C[C@H](c2ccccc2)N(CC2CCCCC2)C[C@H]1n1cc(C2CC2)nn1` gave Marburg entry -29.7% and Lassa entry -26.0%.
For Cc1ccc(CN2CC(N3CCN(Cc4cccc(C)c4)CC3)CS2(=O)=O)cc1 (centres undefined) the results were Marburg entry 19.8% and Lassa entry 9.8%.
For CC(C)c1ccc(-c2cc(-c3cn[nH]c3-c3ccccn3)ccn2)cc1 the results were Marburg entry -2.6% and Lassa entry 16.4%.
COc1cccc([C@@H]2Oc3ccc(Br)cc3C(=O)[C@@H]2OC(=O)N[C@H]2CCCc3ccccc32)c1 was read as Marburg entry -11.4%[8.59 µM] and Lassa entry -10.2%[8.59 µM].
`CN(CCc1ccc(Cl)c(Cl)c1)CC(O)COc1ccc(NS(C)(=O)=O)cc1` (centres undefined) gave Marburg entry inconclusive and Lassa entry 3.1%.
`CCN(CC)CCCCN1c2ccccc2Oc2ccc(Cl)cc21` gave Marburg entry 6.31µM* and Lassa entry inconclusive.
For CC[C@H]1CN2CC[C@@H]1C[C@H]2[C@@H](O)c1ccnc2ccc(OC)cc12 the results were Marburg entry inconclusive and Lassa entry 4.2%[17.8 µM].
CC[C@H]1OC(=O)[C@H](C)C(=O)[C@H](C)[C@@H](O[C@@H]2O[C@H](C)C[C@H](N(C)C)[C@H]2O)[C@](C)(OC)C[C@@H](C)C(=O)[C@H](C)[C@H]2N(CCCCn3cnc(-c4cccnc4)c3)C(=O)O[C@]12C was read as Marburg entry -20.0% and Lassa entry -25.9%.
Screening C=CC(C)(C)c1c2c(c(O)c3c(=O)c4ccc(O)c(O)c4oc13)C=CC(C)(C)O2 returned Marburg entry 20µM* and Lassa entry inconclusive.
For [H+].[H+].[Hg+2].[O-]B([O-])[O-].[c-]1ccccc1 the results were Marburg entry inconclusive and Lassa entry 1µM*.
